Holding throughout (assay): Primary qHTS to identify gynecologic anti-cancer compounds using libraries of approved drugs and bioactive compounds (AID 1345084); note: nearly all actives have a fitted effect of over 55% in size
The test system of one assay is C33A. The settings on record: Gynecologic cancer cell panel viability, ATPlite luminescence, 48 h; series mostly up to 57.5 µM. The procedure, abridged:
(§1)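 Cytotoxicity screen measuring ATP content by luciferase luminescence. Each compound is applied at five concentrations for 48 h at 37 C with 5% CO2.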
In general terms: In ATP-based viability assays light output follows the ATP content of the culture.

Another assay has as its system CASKI. The settings on record: Gynecologic cancer cell panel viability, ATPlite luminescence, 48 h; series mostly up to 57.5 µM. A digest of the protocol: as §1
A further assay concerns Es-2. The following applies: Gynecologic cancer cell panel viability, ATPlite luminescence, 48 h; series mostly up to 57.5 µM. The procedure, abridged: as §1
In the next assay the test system is HeLa. The settings on record: Gynecologic cancer cell panel viability, ATPlite luminescence, 48 h; series mostly up to 57.5 µM. A digest of the protocol: as §1
Another assay concerns Hek293T. The following applies: Gynecologic cancer cell panel viability, ATPlite luminescence, 48 h, control line for the selectivity index; series mostly up to 57.5 µM. A digest of the protocol:
as §1

In a further assay the test system is JEG-3. The settings on record: Gynecologic cancer cell panel viability, ATPlite luminescence, 48 h; series mostly up to 57.5 µM. The procedure, abridged:
as §1

Records with an inconclusive call do not appear. Active and inactive are the calls of the source. Calls come from the whole dose curve; as a rule, active = well fitted cell-killing curve with a large enough effect; inconclusive = small, poorly fitted or top-dose-only effect, or effect the other way; inactive = flat fitted curve, though single readings scatter.
Potency is the fitted concentration of half-maximal effect.

Turning to `O=c1[nH]c2cccc(N3CCN(Cc4ccc(-c5ccccc5)cc4)CC3)c2o1`, the Potency result in the assay on C33A, in the assay with CASKI, in the assay on Es-2, in the assay on HeLa, in the assay on Hek293T and with JEG-3 was “inactive” each time.
`CC1(C)CN(C(=O)c2ccc(-c3cccc4nc(NC(=O)C5CC5)nn34)cc2)C1`: the Potency result with C33A, in the assay with CASKI, in the assay with Es-2, with HeLa, in the assay with Hek293T and in the assay with JEG-3 was “inactive” in each case.
With `CC(C)C[C@@H](C(=O)N[C@@H](Cc1ccc(OCc2ccccc2)cc1)C(=O)NC(C)(C)C)N(C)Cc1ccc(C(C)(C)C)cc1`, the Potency entry with C33A, in the assay on CASKI, in the assay on Es-2, with HeLa, with Hek293T and in the assay with JEG-3 was “inactive” each time.
With `C=C1CCC[C@]2(C)CC/C(=C(/CO)C(=O)OC)C[C@@H]12`, the Potency result in the assay with C33A, with CASKI, in the assay on Es-2, with HeLa, in the assay with Hek293T and with JEG-3 was “inactive” in each case.
For the compound `CC(=O)O[C@H]1CC[C@]2(C)[C@H]3CC[C@]4(C)Oc5oc(C)cc(=O)c5C[C@H]4[C@]3(C)CC[C@H]2C1(C)C`, the Potency entry in the assay on C33A, in the assay with CASKI, in the assay with Es-2, in the assay on HeLa, in the assay with Hek293T and in the assay with JEG-3 was “inactive” in each case.
Regarding `COc1ccc(C(=O)O[C@H]2C=COC=C3C=C4C(=O)N(C)C(=S)C(=O)N4[C@@H]32)cc1Oc1cc(C=O)ccc1O`, the Potency entry with C33A, in the assay with CASKI, in the assay with Es-2, in the assay on HeLa, in the assay on Hek293T and in the assay with JEG-3 was “inactive” throughout.
As for `COC(=O)c1ccc(N2CCN(C)CC2)c(NC(=O)c2cccc(OC)c2)c1`, the Potency entry with C33A, in the assay on CASKI, with Es-2, in the assay with HeLa, in the assay on Hek293T and with JEG-3 was “inactive” in each case.
As for `COC(=O)c1cc2c(C(F)(F)F)cc(-c3ccccc3)cc2n1O`, the Potency entry in the assay with C33A, in the assay on CASKI, in the assay on Es-2, with HeLa, with Hek293T and with JEG-3 was “inactive” each time.
Consider `Cc1nc(Nc2cnn(C3CCNCC3)c2)nc2c1N(C)C(=O)c1cc3ccccc3cc1N2C`, for which the Potency result with C33A, in the assay with CASKI, in the assay with Es-2, in the assay with Hek293T and in the assay on JEG-3 was “inactive” each time.
`C=C1C(=O)OC2/C=C(\C)CC/C=C(\C)CC(OC(C)=O)C12` (stereo unspecified): the Potency entry in the assay with C33A, in the assay with CASKI, in the assay on HeLa, in the assay on Hek293T and in the assay on JEG-3 was “inactive” in each case.
For the compound `O=C(NC1(c2ccccc2)CC1)c1c(CN2CCC(N3CCCCC3)CC2)c(-c2cccc(C(F)(F)F)c2)nc2cc(Br)ccc12`, the Potency entry in the assay on C33A, in the assay on CASKI, in the assay with Es-2, in the assay with HeLa and in the assay on JEG-3 was “inactive” each time.
Turning to `C=C(C)C1CC(O)C(C)C12CC(O)C1(C)OC1C2O` (stereo unspecified), the Potency was 11.2 µM (active) in the assay on C33A; 12.6 µM (active) in the assay on CASKI; 8.91 µM (active) with Es-2; 14.1 µM (active) with HeLa; 28.2 µM (active) in the assay with JEG-3.
Consider `CC(C)C[C@H](C(=O)O)c1cc(-c2ccc(C(F)(F)F)cc2)cc(-c2ccc(C(F)(F)F)cc2)c1`, for which the Potency result with C33A, with CASKI, in the assay with Es-2 and in the assay with JEG-3 was “inactive” throughout.
With `C=CC(=O)N1CCC(Oc2cc3c(Nc4ccc(Cl)c(Cl)c4F)ncnc3cc2OC)CC1`, the Potency result in the assay on C33A, in the assay with Es-2 and in the assay on JEG-3 was “inactive” throughout. Besides, the Potency in the assay on CASKI was 22.4 µM (active).
Take `CN1CCN(C2CCN(C(=O)Nc3cc(Oc4ccc(NC(=O)C5(C(=O)Nc6ccc(F)cc6)CC5)c(F)c4)ccn3)CC2)CC1`: the Potency entry in the assay with C33A, in the assay with CASKI, in the assay with HeLa and in the assay with Hek293T was “inactive” each time.
On to `C=C1C(=O)O[C@@H]2C[C@H](C)[C@@H]3CC(=O)[C@H](O)[C@@]3(C)C[C@H]12`, for which the Potency result in the assay on C33A, in the assay on CASKI, in the assay on HeLa, with Hek293T and in the assay with JEG-3 was “inactive” throughout.
With `Cc1[nH]c(/C=C2\C(=O)Nc3ccc(F)cc32)c(C)c1C(=O)NCCN1CCCC1`, the Potency entry in the assay on C33A, in the assay with CASKI, in the assay on Es-2, in the assay on Hek293T and in the assay on JEG-3 was “inactive” each time.
On to `CN(C)CCn1cc(-c2ccc(F)cc2)c(-n2cccc2)n1`, for which the Potency entry with C33A, in the assay with CASKI, in the assay on Es-2, in the assay with HeLa, in the assay with Hek293T and with JEG-3 was “inactive” in each case.
For the compound `C=C1C(=O)O[C@@H]2[C@H]3C(C)=CC(=O)C3=C(C)[C@@H](OC(=O)/C(C)=C\C)[C@H](O)[C@@H]12`, the Potency result with C33A, in the assay on CASKI, with HeLa and with JEG-3 was “inactive” each time.
Take `C=C1C(=O)O[C@@H]2[C@H]1CC[C@H](C)C(CCC(=O)O)C2(C)O` (stereo partly specified): the Potency result in the assay on C33A, in the assay on CASKI and in the assay with HeLa was “inactive” in each case.
As to `C/C1=C/CCC2=CC(OC2=O)C(C)(C)/C=C/C1=O` (stereo unspecified), the Potency in the assay with C33A was 10 µM (active); in the assay on CASKI, 6.31 µM (active); in the assay on Es-2, 8.91 µM (active); in the assay with Hek293T it was 12.6 µM (active).
For `O=C(O)CSc1cc(NS(=O)(=O)c2ccc(Br)cc2)c2ccccc2c1O`, in that order: “inactive”, “inactive”, “inactive” and “inactive”.
As to `O=C(NCCCn1ccnc1)c1cc(-c2ccco2)on1`, the Potency result in the assay with C33A, with CASKI, in the assay with HeLa, with Hek293T and with JEG-3 was “inactive” throughout.
With `Cc1nc(NC(=O)N2CCCC2C(N)=O)sc1-c1ccnc(C(C)(C)C(F)(F)F)c1` (stereo unspecified), the Potency result with C33A, in the assay with Es-2, in the assay on Hek293T and with JEG-3 was “inactive” throughout. Further, the Potency in the assay with CASKI is 3.55 µM (active).
On to `C=C[C@@]12COC(=O)C(=C)[C@@H]1[C@@H](O)[C@H](C(=C)C(=O)OC)[C@@H](O)C2`, for which the Potency entry in the assay with C33A, with CASKI and in the assay on Hek293T was “inactive” throughout.
Regarding `O=C(Nc1ccc(-c2ccc(Cl)c(Cl)c2)cc1)C1=C(O)c2ccccc2S(=O)(=O)N1`, the Potency result in the assay on C33A, in the assay with CASKI, with Es-2, in the assay on HeLa and in the assay on JEG-3 was “inactive” each time.
Take `CCCCCCCCC(=O)N[C@H](CN1CCCC1)[C@H](O)c1ccc2c(c1)OCCO2`: the Potency result in the assay with C33A, with CASKI, with Es-2, in the assay with HeLa and in the assay on JEG-3 was “inactive” in each case.
On to `CC(=O)N1CCN(CCOc2ccc(C3CCN(C4=Nn5c(nnc5C(F)(F)F)CC4)CC3)cc2)CC1`, for which the Potency entry with C33A, with CASKI, with Es-2 and with JEG-3 was “inactive” throughout.
As to `O=S(=O)(NCc1cccc2ccccc12)c1cc(Cl)c(Oc2cccc(N3CCNCC3)c2)s1`, the Potency result in the assay on C33A, with CASKI, with HeLa and with JEG-3 was “inactive” in each case.
Consider `CC1CCC/C=C/C(=O)c2c(O)cc(O)cc2CC(=O)O1` (stereo unspecified), for which the Potency in the assay on C33A is 11.2 µM (active); in the assay with Hek293T, 14.1 µM (active); in the assay with JEG-3, 14.1 µM (active). Further, in the assay with CASKI, the Potency result was “inactive”.

For the origin of these results see PubChem BioAssay (NCATS).
